According to PubChem BioAssay (Tox21):
Several values for one entry are separate records, joined by “and”; a condition that tells them apart may be missing. Equal entries are not always repeated. Inconclusive results are not listed. A call without a number means that no potency is given here. Activity calls are given as the source filed them. Unless noted, calls come from the whole dose curve; as a rule, active = well fitted activation curve with a large enough effect in the repeat runs; inconclusive = weak or mixed curves; inactive = no such curve, though single readings can be large or run the other way.

Assay: qHTS assay for small molecule agonists of the p53 signaling pathway (AID 651631; calls by dose curve)
Details: HCT-116 p53RE-bla reporter, beta-lactamase FRET ratio, 16 h; series mostly up to 73.3 µM
Outline: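 p53RE-bla HCT-116 cells; compounds 16 h, 37 °C; LiveBLAzer B/G FRET substrate 2 h RT; fluorescence intensity read-out, qHTS format.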
Note: nearly all actives have a fitted effect of over 15% in size.

Compound | Potency
O=C(O)CCCCCCCC(=O)O | inactive
CC(O)C(=O)O (stereo unspecified) | inactive
NC(=O)c1ccccc1O | inactive
C1N2CN3CN1CN(C2)C3 | inactive
Cc1cn([C@H]2C[C@H](N=[N+]=[N-])[C@@H](CO)O2)c(=O)[nH]c1=O | inactive
CC(=O)Nc1nnc(S(N)(=O)=O)s1 | inactive
CCCCC(CC)COC(=O)/C=C/c1ccc(OC)cc1 (stereo unspecified) | inactive
COc1ccc2[nH]cc(CCNC(C)=O)c2c1 | inactive
Cc1ccc(O)cc1 | inactive
CCCNC(=O)NS(=O)(=O)c1ccc(Cl)cc1 | inactive
Nc1ccn([C@H]2CC[C@@H](CO)O2)c(=O)n1 | inactive

Assay: qHTS assay for small molecules that induce genotoxicity in human embryonic kidney cells expressing luciferase-tagged ATAD5 (AID 651632); note: potency is the fitted concentration of half-maximal effect
Details: HEK293T ATAD5-luciferase induction, 16 h; series mostly up to 83.3 µM
Outline: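 ATAD5-luc HEK293T, 2,000 cells/well; cpd or DMSO pin-transferred; 16 hr, 37C/5% CO2; Amplite 30 min RT; luminescence.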

Compound | Potency
NC(N)=NC(=O)c1nc(Cl)c(N)nc1N | inactive
NC(=O)c1cnccn1 | inactive
Cc1noc(NS(=O)(=O)c2ccc(N)cc2)c1C | inactive
Nc1ccc(S(=O)(=O)Nc2nccs2)cc1 | inactive
O=c1ccc2ccccc2o1 | inactive
Nc1ccc(O)c(C(=O)O)c1 | inactive
CCOc1ccc(NC(=O)CC(C)O)cc1 (stereo unspecified) | inactive
CC(O)CO (stereo unspecified) | inactive
O=C(O)CCCCCCCC(=O)O | inactive
O=S(=O)(O)c1ccc2cc(O)ccc2c1 | inactive
CC(O)C(=O)O (stereo unspecified) | inactive
Oc1ccc(/C=C/c2cc(O)cc(O)c2)cc1 | 2.54 µM (active) and 2.46 µM (active) and 3.06 µM (active)
NC(=O)c1ccccc1O | inactive
CC(C)[C@@H]1CC[C@@H](C)C[C@H]1O | inactive
C1N2CN3CN1CN(C2)C3 | inactive
CC(O)CN(CCN(CC(C)O)CC(C)O)CC(C)O (stereo unspecified) | inactive
CCCN(CCC)S(=O)(=O)c1ccc(C(=O)O)cc1 | inactive
CC(=O)Nc1nnc(S(N)(=O)=O)s1 | inactive

Compound | Potency
CCCCOC(=O)CC(CC(=O)OCCCC)(OC(C)=O)C(=O)OCCCC | inactive
NNC(=O)c1ccncc1 | inactive
CCCCC(CC)COC(=O)/C=C/c1ccc(OC)cc1 (stereo unspecified) | inactive
NC(=O)NC1NC(=O)NC1=O (stereo unspecified) | inactive
OC(Cn1cncn1)(Cn1cncn1)c1ccc(F)cc1F | inactive
COc1ccc2[nH]cc(CCNC(C)=O)c2c1 | inactive
CC(C)(Oc1ccc(C2CC2(Cl)Cl)cc1)C(=O)O (stereo unspecified) | inactive
Cc1ccc(O)cc1 | inactive
O=C(O)C(=O)O | inactive
O=c1cc[nH]c(=S)[nH]1 | inactive
Cc1cc(=O)n(-c2ccccc2)n1C | inactive
CCCNC(=O)NS(=O)(=O)c1ccc(Cl)cc1 | inactive
Nc1ccn([C@H]2CC[C@@H](CO)O2)c(=O)n1 | inactive
CC(=O)NS(=O)(=O)c1ccc(N)cc1 | inactive
O=C(O)CCC(=O)O | inactive
Nc1ccc(C(=O)O)cc1 | inactive
NC(N)=O | inactive
